Bioassay records deposited in PubChem by National Center for Advancing Translational Sciences (NCATS).
Sampled rows, rich in hits. Any-hit rate of the full collection: about 8%.
KB-3-1 cytotox: qHTS assay for MDR1-selective chemotherapeutics: Primary screen using the parental adenocarcinoma cell KB-3-1; KB-3-1 viability, CellTiter-Glo ATP luminescence, 72 h; Potency, µM (doses to about 46.1 µM), actives largely listed as cytotoxic; 400,000 compounds, 1.4% hits; AID 1347075, 2019; note: % is set by controls: 0 for no effect and ±100 for the full control effect; nearly all actives have a fitted effect of over 60% in size
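Screening of KB-3-1 cells (DMEM, 10% FBS, phenol-red free) ran from lowest to highest compound concentration; after 72 h at 37 °C viability was read luminescently and curves fitted.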
KB-V1 MDR tox: qHTS assay for MDR1-selective chemotherapeutics: Primary screen using the drug-selected MDR subline cells KB-V1 | KB-V1 MDR cells viability, CellTiter-Glo, 72 h | Potency, µM (series often up to 46.1 µM), actives largely listed as cytotoxic | 400,000 compounds, 3.4% hits | AID 1347076, 2019; note: % is set by controls: 0 for no effect and ±100 for the full control effect; nearly all actives have a fitted effect of over 60% in size
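Compound-treated KB-V1 multidrug-resistant cells, 72 h, 37 degrees C; viability by CellTiter-Glo. Fitted qHTS curves give the values.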
MCF10A rereplic: A quantitative high throughput screen for small molecules that induce DNA re-replication in MCF 10a normal breast cells; MCF 10A DNA re-replication, Hoechst nuclear intensity, 48 h; Potency, µM (highest dose often 46.1 µM), without a hit: at the highest dose activity, positive = re-replication, actives largely listed as activators; 350,000 compounds, 2.9% hits; note: % of control where 0% means no effect; nearly all actives have a fitted effect of over 50% in size
HT1080-NT tox: qHTS for induction of synthetic lethality in tumor cells producing 2HG: qHTS for the HT-1080-NT fibrosarcoma cell line | AID 686970, 2013 | Potency, µM (titrated, usually from 46.1 µM), for the others: top-dose activity, negative = less viability, actives largely listed as cytotoxic | HT-1080-NT fibrosarcoma viability, CellTiter-Glo ATP luminescence, 48 h | 360,000 compounds, 1.6% hits;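 note: NT is the 2HG producing partner of a matched IDH1 knockdown line; 0% = DMSO-treated cells and -100% = media-only wells without cells; nearly all actives have a fitted effect of over 55% in size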
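HT-1080-NT fibrosarcoma cells (2HG-overproducing), 750 cells/well in RPMI with 5% FBS, dosed after 2 h and incubated 48 h at 37C. CellTiter-Glo luminescence normalized to DMSO and no-cell wells; concentration-response curves fitted and classed.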
SW480 rereplic: A quantitative high throughput screen for small molecules that induce DNA re-replication in SW480 colon adenocarcinoma cells. SW480 DNA re-replication, Hoechst DNA content imaging, 48 h. 340,000 compounds, 1.8% hits. Potency, µM (highest dose often 46.1 µM), inactives show top-dose re-replication activation, hits mostly activators; note: % of control where 0% means no effect; nearly all actives have a fitted effect of over 55% in size
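Compounds, transferred as 23 nL by pin tool, were incubated with cells for 48 hr; DNA content per nucleus was then quantified by Hoechst staining and fluorescence plate imaging.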
HT1080 IDH1KD tx: qHTS for induction of synthetic lethality in tumor cells producing 2HG: qHTS for the HT-1080-IDH1KD cell line. AID 686971, 2013. HT-1080 IDH1 knockdown viability, ATP luminescence, 48 h. 360,000 compounds, 2% hits. Potency, µM (top dose mostly 46.1 µM), without a hit: at the top dose activity, negative = toxicity, usual class: cytotoxic;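 note: 0% = DMSO wells and -100% = cell-free medium wells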
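Viability of IDH1-knockdown HT-1080 fibrosarcoma cells was assessed by CellTiter-Glo after 48 h at 37 °C with titrated compound; concentration-effect curves were classified by fit quality and response size.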
* = called active by the depositor; i = inactive; ? = inconclusive; / = not tested or not shown; [ ] = another dose, or the depositor's remark. Calls come from the whole dose curve; as a rule, active = well fitted curve in the direction sought with a large enough effect; inconclusive = small, poorly fitted or top-dose-only effect, or another doubt; inactive = no such curve, though single readings can be large; an effect the other way counts as inactive or inconclusive. Potency is the fitted concentration of half-maximal effect.

SMILES | KB-3-1 cytotox | KB-V1 MDR tox | MCF10A rereplic | HT1080-NT tox | SW480 rereplic | HT1080 IDH1KD tx
COc1ccc(CNC(=O)C2(C)Cc3c(-c4ccc5c(c4)OCO5)ccnc3O2)cc1OC (centres undefined) | i | i | / | -16% | / | ?
N=c1c(S(=O)(=O)c2ccc(F)cc2)cc2c(=O)n3ccccc3nc2n1CC1CCCO1 (centres undefined) | i | i | 16µM* | 5% | 18µM* | 8%
Cc1nc(C(F)(F)F)c(C(=O)NC(=O)Nc2ccc(OC(F)(F)F)cc2)s1 | i | 16µM* | 4% | -1% | -17% | -3%
CCC1=C(c2ccc(C)cc2)S(=O)(=O)N=C1N1CCC(C(=O)NCc2ccc(C)cc2)CC1 | i | i | / | / | / | /
CCOc1ccc(C2C(C(=O)Nc3ccccc3C)=C(C)Nc3nnnn32)cc1 (centres undefined) | i | i | / | / | / | /
CCCCCNC(=O)C(c1ccc(OC)cc1)n1c(=O)c(-c2ccco2)nc2ccccc21 (centres undefined) | ? | 18µM* | / | 26µM* | / | 15µM*
O=C1CCCC2=C1C1(CCSCC1)N=C(Nc1nc3ccccc3o1)N2 | i | i | / | / | / | /
Cn1c(-c2ccc3c(c2)OCO3)cc(=O)c2ccccc21 | i | i | -4% | -5% | -2% | 0%
Cc1ccc(C(C(=O)NC2CCCC2)N(C(=O)Cc2cccs2)c2ccc3c(c2)OCCO3)cc1 (centres undefined) | i | 21µM* | 4% | -7% | ? | -13%
O=[N+]([O-])c1cccc(S(=O)(=O)N2CCN(c3nc(-c4ccccc4)nc4ccccc34)CC2)c1 | ? | i | / | / | / | /
CC(C)OC(=O)c1c(-c2ccc(C(C)C)cc2)csc1NC(=O)C1CCCO1 (centres undefined) | ? | ? | 18µM* | -1% | 13% | 0%
CN(C)CCCN(C(=O)c1ccc2c(c1)CCCC2)c1nc2ccc(Cl)cc2s1 | ? | 10µM* | ? | ? | ? | ?
COC(=O)c1cc(-c2ccc(C)cc2)c2c(=O)n(C)c(=O)n(C)c2n1 | i | i | / | / | / | /
Cc1ccc(N=Cc2nc(/C=C/c3cccc([N+](=O)[O-])c3)oc2O)cc1 | i | 16µM* | ? | 22% | -4% | 7%
Cc1ccc(NC(=O)CN2C=NS(=O)(=O)c3ccccc32)cc1 | i | i | / | / | / | /
CN(C)c1cc2c3ccccc3ccc2c2ccccc12 | i | i | / | / | / | /
COC(=O)CN(c1cc(Cl)ccc1OC)S(=O)(=O)c1ccc(OC)c(OC)c1 | i | 2.3µM* | -6% | 3% | -4% | -1%
Cc1ccc(C)c(N2CCN(C(=O)c3ccc(-c4nc(COc5ccccc5)c(C)o4)cc3)CC2)c1 | i | i | / | / | / | /
Cc1nc2c(OCc3cccc(Cl)c3)cccn2c1N(C)Cc1cccs1 | ? | 18µM* | / | ? | / | ?
N#Cc1cc(-c2ccccc2)cnc1Sc1ccc(Cl)cc1 | i | ? | 13% | 10% | 10% | 6%
Cc1cc(NC(=O)/C=C/c2ccccc2Cl)n(-c2nc3ccccc3[nH]2)n1 | ? | ? | 16µM* | ? | ? | -26%
COc1ccc(-n2cnc3sc4c(c3c2=O)CCCC4)cc1 | i | 16µM* | 10% | 1% | ? | -17%
Cn1c(=O)c(NC2CCCCC2)c2c3c(cccc31)C(=O)c1ccccc1-2 | i | i | 3.7µM* | 5% | 23µM* | 12%
O=C(CCCN1C(=O)/C(=C\c2cccs2)SC1=S)Nc1ccc(C(=O)O)cc1 | i | i | 26% | -20% | 15% | -8%
Clc1ccc(-n2ncc3c(NCc4ccccn4)ncnc32)cc1 | i | 23µM* | 15% | -3% | -6% | -10%
SMILES | KB-3-1 cytotox | KB-V1 MDR tox | MCF10A rereplic | HT1080-NT tox | SW480 rereplic | HT1080 IDH1KD tx
Cc1cccc(N2CCN(S(=O)(=O)c3cn(C)c(C)n3)CC2)c1C | i | ? | / | / | / | /
Cc1ccc(C(=O)CSc2nnc(-c3ccco3)o2)o1 | i | i | -3% | -10% | -2% | 0%
Clc1cccc(-c2nc(NCCN3CCOCC3)c3ccccc3n2)c1 | i | 21µM* | 6% | ? | 1% | ?
C/C(=N/NC(=O)c1ccccn1)c1ccco1 | ? | 21µM* | 5% | ? | 2% | ?
COc1ccc(-n2c(=O)c3c(c4cc(OC)ccc4n3C)n(CC(=O)NCC3CCCO3)c2=O)cc1 (centres undefined) | i | i | / | / | / | /
Cc1ccc(S(=O)(=O)N2CCN(C(=O)CN3CCc4ccccc4C3)CC2)cc1 | i | 4.1µM* | 6% | -1% | 7% | -6%
CN(C(=O)CSc1nnc(-c2ccc([N+](=O)[O-])cc2)o1)c1ccccc1 | i | i | / | / | / | /
Nc1nonc1C(=O)NCCNCc1ccccc1F | i | i | / | / | / | /
Cc1nn(S(=O)(=O)c2ccc(F)cc2)c(C)c1S(=O)(=O)N1CCCCCC1 | i | ? | / | / | / | /
COc1ccc(C(=O)NC(=S)N2CCCCC2)cc1 | i | i | 6% | 0.56µM* | ? | 0.79µM*
CN(C)c1ncc(S(=O)(=O)c2ccc(Cl)cc2)c(-c2ccc(Cl)cc2Cl)n1 | ? | 18µM* | 7% | -5% | -3% | -14%
C[C@H](c1ccccc1)N1C[C@@H](COCc2ccccc2)Oc2cc(N3CC[C@H](N(C)C)C3)ccc2S1(=O)=O | i | 23µM* | / | ? | / | ?
COC(=O)NC(=S)Nc1ccc(Oc2ccc(Cl)cc2)c(Cl)c1 | i | i | -4% | ? | 0% | -22%
O=C(Nc1ccc2ccccc2c1)Nc1nnc(-c2ccccc2)s1 | i | i | / | / | / | /
COc1ccccc1CNC(=O)CCc1c(C)c2cc3c(C)coc3cc2oc1=O | i | i | / | / | / | /
O=C(N=Nc1c(O)[nH]c2ccc(Br)cc12)c1ccccc1-n1cccc1 | 5.2µM* | 3.3µM* | ? | 2.8µM* | ? | 2.2µM*
CCOc1ccccc1NC(=O)C(OC(=O)c1ccc(N(C)C)cc1)c1ccccc1 (centres undefined) | i | 9.2µM* | -7% | 12% | -96% | 3%
COc1ccccc1-c1sc2ccccc2c1-c1ccccc1OC | i | i | 14% | 14% | -7%[9.22 µM] | 6%
COc1ccc(C2CC(c3cccc(Cl)c3)=NN2c2ccc(S(N)(=O)=O)cc2)cc1 (centres undefined) | ? | ? | 1.3µM* | -28% | 2.1µM* | -19%
